# Laboratory results from PubChem BioAssay AID1531 (NMMLSC, 2009).
# Hit rate of the full screen: of about 290,000 compounds, about 3,300 (1.1%) were called active. Rule as the data show it: active = binding response below about 67% or above about 130%; inconclusive = no clear call, values can overlap the other calls; inactive = in between. The sample as a whole holds a higher share of actives than the screen did.
# Target: Mitogen-activated protein kinase kinase kinase 2 (Homo sapiens) (UniProt Q9Y2U5)
# Assay: wildtype MEKK2 PB1-MEK5 interaction, increase or decrease – biochemical, multiplex bead flow cytometry, Alexa488-MEK5, primary screen (AID 1531)
# Settings: Alexa488-MEK5 binding to MEKK2 WT, at 10 µM, actives lie on both sides
row,SMILES,binding response (% of control)
1,Cc1ccc2c(c1)N(CC(=O)N1CCC(C)CC1)C(=O)c1cccnc1O2,103% (inactive)
2,COc1ccccc1CCNS(=O)(=O)c1cc2c3c(c1)C(C)C(=O)N3CCC2 (stereo not drawn),85% (inactive)
3,COc1ccc(NC(=O)CN2C(=O)COc3ccc(S(=O)(=O)N4CCOCC4)cc32)cc1,97% (inactive)
4,CCOc1ccc(CNC(=O)C2CCCN(c3nnc(C)c4c(C)n(-c5ccccc5)nc34)C2)cc1 (stereo not drawn),105% (inactive)
5,NS(=O)(=O)c1ccc(NC(=S)N2CCCC2)cc1,100% (inactive)
6,O=C(O)c1ccccc1C(=O)Nc1ccccc1[N+](=O)[O-],0% (active)
7,COc1cc(CC(=O)N2CCC(n3nccc3NC(=O)C3CC3)CC2)cc(OC)c1OC,103% (inactive)
8,CCCOc1ccc(C(=O)C(CCC(CNCC)C(=O)c2ccc(OCCC)cc2)CNCC)cc1 (stereo not drawn),188% (active)
9,O=C(O)CSc1c2c(nc3cc(C(=O)Nc4cccc(C(F)(F)F)c4)ccc13)CCCC2,105% (inactive)
10,O=C(Nc1ccc(Cl)cc1)OCc1cc(-c2ccccc2)on1,112% (inactive)
11,COC(=O)CN1C(=O)[C@H]2[C@@H](/C=C/c3ccccc3)N3C(=O)CN(CC4CC4)C(=O)[C@@]3(Cc3ccccc3)[C@H]2C1=O,104% (inactive)
12,OCC[C@H]1C[C@H](O)[C@@H](O)[C@]2(CCCCO2)O1,98% (inactive)
13,COc1ccc(C2CC(c3cccs3)=NN2c2ccccc2)cc1 (stereo not drawn),81% (inactive)
14,COc1ccc(C(=O)NC(=S)N2CCNC(=O)C2CC(=O)OC(C)C)cc1 (stereo not drawn),107% (inactive)
15,CC1(OC(=O)CCc2ccccc2)C(=O)C=C2C=C(c3ccc(C#N)cc3)N(CCc3ccccn3)C=C2C1=O (stereo not drawn),111% (inactive)
16,FC(F)(F)c1cccc(Nc2ncnc3ccccc23)c1,103% (inactive)
17,c1ccc2c(c1)C(=NC1CCCCC1)NC2=NC1CCCCC1,145% (active)
18,Cc1ccc(CC2CC(=O)N(c3cc(C)ccc3C)C2=O)cc1 (stereo not drawn),101% (inactive)
19,COc1ccc(C=C(C#N)C#N)c(CSc2ccccn2)c1,103% (inactive)
20,COc1ccccc1OCC(O)CN1CCOCC1 (stereo not drawn),109% (inactive)
21,CCn1cc(CN2CCC(C(=O)Nc3cccc(-c4cccc(Cl)c4)c3)CC2)cn1,160% (active)
22,CN1CCN(CCNC(=O)Nc2ccc([N+](=O)[O-])cc2)CC1,105% (inactive)
23,CN1CCN(CCCNC(=O)c2ccc(/C=C3\Oc4ccccc4N(Cc4ccc(Cl)cc4)C3=O)cc2)CC1,171% (active)
24,CC(C(=O)c1ccc(-c2ccccc2)cc1)[n+]1cccc(Br)c1 (stereo not drawn),123% (inactive)
25,COc1ccc(Cn2c(=S)[nH]c3cc(C(=O)NCCCN4CCOCC4)ccc3c2=O)cc1,115% (inactive)

row,SMILES,binding response (% of control)
1,COc1ccccc1NC(=O)c1ccc(N2CC3CC(C2)c2cccc(=O)n2C3)c(NC(=O)c2cccnc2)c1 (stereo not drawn),105% (inactive)
2,CC(=O)NCCC(=O)Nc1nc(-c2ccc3c(c2)OCCO3)cs1,109% (inactive)
3,COC(=O)C1(C)CC1(c1ccccc1)c1ccccc1 (stereo not drawn),104% (inactive)
4,COc1ccc(CNC(=O)c2nnn(CC(=O)Nc3cc(C)cc(C)c3)c2N)cc1,101% (inactive)
5,Cc1cccc(N(C(=O)c2csnn2)C(C(=O)NCc2ccccc2)c2ccncc2)c1 (stereo not drawn),102% (inactive)
6,Cc1cc(C)cc(N(CC(=O)N2CC=C(c3ccccc3)CC2)S(=O)(=O)c2c(C)noc2C)c1,112% (inactive)
7,COc1ccccc1C1=CC(=O)CCC1,98% (inactive)
8,Cc1c(C)n(Cc2ccc(Cl)cc2)c2ccc(C(=O)NCCCN3CCOCC3)cc12,138% (active)
9,COc1ccc(N2CCN(CCNC(=O)Nc3cc(Cl)ccc3Cl)CC2)cc1,113% (inactive)
10,NS(=O)(=O)c1cccc(NC(=O)CN2CCCc3ccccc32)c1,99% (inactive)
11,CN(Cc1ccccc1)C(=O)COc1ccccc1,106% (inactive)
12,CS(=O)(=O)N(Cc1nc2sc3c(c2c(=O)[nH]1)CCCC3)C1CCCCC1,99% (inactive)
13,COc1ccc(CCNCc2c(-c3ccccc3)n(C)c3ccccc23)cc1,131% (inactive)
14,CCN(CC)CCC(c1cc(OC)c(OC)c(OC)c1)c1c(OC)cc(OC)c2c(-c3ccccc3)cc(=O)oc12 (stereo not drawn),90% (inactive)
15,COCCNC(=O)CN(Cc1ccco1)C(=O)CCC(=O)Nc1nccs1,103% (inactive)
16,O=C(NCCCN1CCCCCC1)c1ccc(N2CCCC2=O)cc1,193% (active)
17,O=[N+]([O-])c1ccc(N/N=C/c2ccccc2)cc1,99% (inactive)
18,Cc1c(NC(=O)Nc2cccc([N+](=O)[O-])c2)c(=O)n(-c2ccccc2)n1C,103% (inactive)
19,COC(=O)c1[nH]c2ccc(Br)cc2c1NC(=O)Oc1ccccc1,103% (inactive)
20,Cc1cc(-c2csc(N)n2)c(C)n1-c1ccccc1,-9% (active)
21,Cc1cc(-c2ccc(C)c(S(=O)(=O)NCCCN(Cc3ccccc3)C(C)C)c2)on1,108% (inactive)
22,Cc1cccc(Nc2nc(NCCO)nc(N3CCCC3)n2)c1,109% (inactive)
23,CCOC(=O)N1CCC(NC(=O)CCc2ccccc2)CC1,107% (inactive)
24,COc1cccc(N(CC(=O)NC2CCCCCC2)S(=O)(=O)c2ccccc2)c1,111% (inactive)
25,COc1ccccc1NC(=S)N1CCN(C(c2ccccc2)c2ccccc2)CC1,98% (inactive)

row,SMILES,binding response (% of control)
1,CCn1c(SCc2ccccc2)nc2cc(OC)c(OC)cc2c1=O,105% (inactive)
2,COc1ccc(SC[C@H](Cc2ccccc2)N2CCN(CCc3ccccc3)CCC2=O)cc1,158% (active)
3,C=CCNc1nc(N)c([N+](=O)[O-])c(NC2CCCCC2)n1,100% (inactive)
4,COc1ccc(C(=O)N2CCCCC2C(=O)Nc2ccc(-n3nc(C)cc3C)cc2)o1 (stereo not drawn),107% (inactive)
5,O=C(COC(=O)c1ccc(N2CCCC2=O)cc1)c1ccc(OC(F)F)cc1,0% [inhibitor] (active)
6,Clc1cccc(Cl)c1OCCOCCNCc1ccccc1,109% (inactive)
7,N=c1c2c(-c3ccccc3)c(-c3ccccc3)oc2ncn1Cc1ccco1,92% (inactive)
8,Cc1c(CN2CCC(CO)(CCOc3ccccc3)CC2)[nH]c2ccc(Cl)cc12,227% (active)
9,CCN(CC)CCC(c1ccc2c(c1)OCO2)c1c(OC)cc(OC)c2c(-c3ccccc3)cc(=O)oc12 (stereo not drawn),137% (active)
10,O=C(N/N=C/c1cccc(O)c1)c1cc2c(ccc3ccccc32)o1,97% (inactive)
11,Cc1ccc(NC(=O)C/C(N)=N/O)cc1Cl,100% (inactive)
12,O=C(CN1CCc2ccccc21)NC(c1ccccc1)c1ccccc1,95% (inactive)
13,O=C(NCCO)C(=O)NCC(c1ccc2c(c1)OCO2)N1CCN(c2ccc(F)cc2)CC1 (stereo not drawn),99% (inactive)
14,Cc1c(CCOC(=O)CC23CC4CC(CC(C)(C4)C2)C3)sc[n+]1Cc1ccc([N+](=O)[O-])cc1,172% (active)
15,COc1ccccc1C(C)NC(=O)Cc1ccsc1 (stereo not drawn),104% (inactive)
16,COc1ccc(NC(=O)CCC(=O)Nc2cc(OC)c(NC(=O)c3ccco3)cc2OC)c(OC)c1,96% (inactive)
17,COc1ccc(NC(=O)CSc2nc3ccccc3c(=O)n2C)cc1,105% (inactive)
18,O=S(=O)(Cc1nnnn1-c1ccccc1)c1ccccc1,108% (inactive)
19,CN(C)CCCNC(=O)/C=C/c1ccc(OCc2c(F)cccc2Cl)cc1,170% (active)
20,COc1ccc(N(C)S(=O)(=O)c2ccc3c(c2)CC(C)N3C(=O)C2CC2)c(OC)c1 (stereo not drawn),101% (inactive)
21,CN(C(=O)CC1C(=O)NCCN1Cc1ccc(F)cc1Cl)C1CCCCC1 (stereo not drawn),101% (inactive)
22,COc1cc(NC(=O)c2cccnc2SC)cc(OC)c1,101% (inactive)
23,Cn1c(SCc2nc3ccccc3s2)nnc1-c1ccc2c(c1)OCO2,30% [inhibitor] (active)
24,COc1ccc(CNC(=O)C(C)NCc2ccccc2Cl)cc1 (stereo not drawn),103% (inactive)
25,COc1ccc(NC(=O)Cn2nnc(C(=O)NCCc3ccc(OC)c(OC)c3)c2N)cc1,2% [inhibitor] (active)

row,SMILES,binding response (% of control)
1,CC(C)(C)n1nnnc1C(c1ccccc1F)N1CCN(C(=O)c2ccco2)CC1 (stereo not drawn),99% (inactive)
2,O=C(NCCCN1CCCCCC1)C1CC(=O)N(C2CCCC2)C1 (stereo not drawn),162% (active)
3,COCCCNC(=O)[C@H]1N2C(=O)c3ccccc3C2SC1(C)C (stereo partly drawn),103% (inactive)
4,O=C(CSc1ccc(-c2ccccn2)nn1)Nc1ccccc1,110% (inactive)
5,O=C1N[C@@H](Cc2ccccc2)C(=O)N2[C@@H]3N(S(=O)(=O)c4ccc(F)cc4)c4ccccc4[C@]3(Br)C[C@@H]12,98% (inactive)
6,C#CC(C)(C)NC(=O)CSc1nc2c(c(=O)n(C)c(=O)n2C)n1CCCC,106% (inactive)
7,CC(=O)[C@@]12O[C@@H]1C[C@H]1[C@@H]3CC[C@H]4C[C@@H](O)CC[C@]4(C)[C@H]3CC[C@@]12C,107% (inactive)
8,O=C(NCCCN1CCOCC1)c1cc(-c2ccc(Cl)cc2)on1,103% (inactive)
9,CC1=C(N2CCN(c3ncccn3)CC2)CCC1=O,111% (inactive)
10,CCOc1ccc(N(CC(=O)NCCc2ccc(F)cc2)S(=O)(=O)c2ccccc2)cc1,96% (inactive)
11,CN(C)CCCN(C(=O)COc1ccccc1)c1nc2c(Cl)cccc2s1,338% (active)
12,CN1CCC(=O)N([C@H](CO)Cc2ccccc2)CC1,97% (inactive)
13,CCN(C(=O)COc1ccc(C(=O)c2ccccc2)cc1)c1ccccc1,101% (inactive)
14,CSc1nnc(NC(=O)c2nc(S(=O)(=O)Cc3ccc(C)cc3)ncc2Cl)s1,101% (inactive)
15,Cn1c(C(=O)NCCCN2CCN(c3cccc(Cl)c3)CC2)cc2c(=O)n(C)c3ccccc3c21,173% (active)
16,Cc1c(-c2ccccc2)cn2c1-c1ccc(C)n1CC2,55% [inhibitor] (active)
17,CCc1nn(CC(=O)N2CCN(CC)CC2)c(=O)c2cccn12,95% (inactive)
18,OCC1(CCc2ccccc2)CCN(Cc2ccc3nsnc3c2)CC1,89% (inactive)
19,Cc1cc(C)n(CCNS(=O)(=O)c2ccc(Cl)cc2)n1,103% (inactive)
20,CCc1ccc(S(=O)(=O)Nc2cc3c(cc2N2CCCCC2)n(C)c(=O)c(=O)n3C)cc1,101% (inactive)
21,COc1ccc(CNc2nc3c(c(=O)[nH]c(=O)n3C)n2Cc2ccccc2)cc1,109% (inactive)
22,CCCn1c(C)cc(/C=C(\C#N)C(=O)OCC(=O)Nc2cc(OC)c(OC)c(OC)c2)c1C,106% (inactive)
23,Cc1ccc(-c2nc(CSCC(=O)NC3CCN(Cc4ccccc4)CC3)c(C)o2)cc1,107% (inactive)
